High-throughput results (PubChem BioAssay)
HIV Env fusion = HIV envelope-mediated fusion inhibition; HeLa-JRFL Env/CEM21 cell fusion, luciferase; inhibition, % at 12.3 µM; hit rate 1.1% among 360,000; AID 651610;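 active = mean replicate inhibition score of at least 50 and every replicate individually at or above 50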;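 also: 0% = plate neutral controls and 100% = maraviroc near 300 nM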
NSD2 inh = inhibitors of human histone methyltransferase NSD2 | O96028 | NSD2 peptide methylation, AlphaScreen, 120 min | inhibition, % at 12.5 µM | hit rate 0.54% among 310,000 | AID 743445; in the data active = inhibition above about 50%
ALR H2O2 inh = inhibitors of human sulfhydryl oxidase ALR; inhibition, % (concentration not given with the values); purified ALR, DTT oxidation, H2O2 HRP-luminol luminescence; hit rate 3.8% among 290,000;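 active = mean replicate inhibition above about 79%, with every replicate also reaching it, limit read from the data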
Target sequence (P55789 whole entry, looked up): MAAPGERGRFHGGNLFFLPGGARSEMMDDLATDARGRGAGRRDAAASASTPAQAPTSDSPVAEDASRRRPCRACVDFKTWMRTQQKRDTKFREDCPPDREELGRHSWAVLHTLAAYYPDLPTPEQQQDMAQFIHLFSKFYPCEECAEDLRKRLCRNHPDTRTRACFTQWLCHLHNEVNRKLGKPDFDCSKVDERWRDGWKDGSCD
CASP6 VEID inh = caspase-6 (human) enzyme inhibition; P55212; purified caspase-6, Z-VEID-R110 cleavage fluorescence; AID 686996; inhibition, % at 12.5 µM; hit rate 0.53% among 350,000;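 active = mean inhibition across replicates at least about 35%, with every replicate also reaching that limit, limit read from the data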;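 also: 0% = median of neutral control wells and 100% = no fluorescence left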
Target sequence (P55212 24-179 limits assumed): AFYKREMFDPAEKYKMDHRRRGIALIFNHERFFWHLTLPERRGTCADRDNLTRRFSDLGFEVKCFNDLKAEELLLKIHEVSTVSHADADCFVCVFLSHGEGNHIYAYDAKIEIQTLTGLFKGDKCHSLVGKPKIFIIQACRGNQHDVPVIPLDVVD
Target sequence (P55212 194-293 limits assumed): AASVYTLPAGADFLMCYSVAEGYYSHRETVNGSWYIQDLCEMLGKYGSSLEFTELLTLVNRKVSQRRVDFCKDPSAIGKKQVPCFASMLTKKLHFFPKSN
F508del corr = correctors of CFTR F508del function in bronchial epithelial cells | CFBE cells, YFP halide quenching; stimulated with forskolin plus potentiator P3; % fluorescence drop versus neutral controls | activity (quench increase), % at 7.58 µM | hit rate 0.36% among 350,000 | AID 720511;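 active = mean added fluorescence quench of at least 8% versus neutral control, with both replicates also reaching 8%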;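 also: cells transiently co-express mutant CFTR-F508del with the halide-sensitive YFP; corrector assay measuring rescue of mutant channel to the surface after 24 h compound exposure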
PglD inh = blocks C. jejuni PglD acetyltransferase activity; purified PglD enzyme, DTNB colorimetric CoA detection; inhibition, % at 12.5 µM; hit rate 0.098% among 360,000; in the data active = inhibition above about 16%, passing the limit was not always enough
* = called active by the depositor; · = no result shown; [ ] = another dose, or the depositor's remark. Sampled rows, rich in hits. Any-hit rate of the full collection: about 4.1%.

SMILES | HIV Env fusion | NSD2 inh | ALR H2O2 inh | CASP6 VEID inh | F508del corr | PglD inh
Cc1ccc(Cn2c(N/N=C/c3ccncc3)nc3c2c(=O)n(C)c(=O)n3C)cc1 | -15.2 | 4.5 | 97.2* | 4.1 | -0.5 | -5.0
CC(=O)OCCn1c2nc(=O)[nH]c(=O)c-2nc2cc(C)c(C)cc21 | 3.1 | 4.8 | -68.1 | -6.6 | 17.7* | -6.5
CN(C)c1cccc(/C=C(\C#N)c2ccccc2)c1 | -424.1 | 4.8 | 99.1* | -5.6 | 7.1 | -3.1
O=[N+]([O-])c1ccccc1/C=C\C=N\N1CCN(c2ccccc2)CC1 | 8.1 | 92.9* | 1.1 | 0.9 | -1.5 | 0.9
Cc1ccn2cc(-c3cccc(NS(C)(=O)=O)c3)nc2c1 | -57.2 | -5.5 | 97.0* | 1.4 | -1.9 | ·
O=C(NCCCN1CCOCC1)c1sc2cc(Cl)ccc2c1Cl | 4.5 | -1.6 | -2.2 | 1.9 | 10.5* | ·
COC(=O)c1c(-c2ccccc2)noc1C | -9.3 | -0.7 | -12.9 | -2.9 | -0.9 | ·
C/C=C/c1cnc2c(c1)C(=O)N([C@H](C)CO)C[C@@H](C)[C@H](CN(C)Cc1ccccc1F)O2 | -14.4[16.7 µM] | · | · | -4.1 | 3.6 | 1.1
Clc1ccc2c(N/N=C/c3ccccc3Br)ccnc2c1 | · | -4.6 | -1.4 | -0.6 | -8.0 | -2.9
C[C@@H]1CN([C@@H](C)CO)C(=O)c2cc(NC(=O)Nc3ccccc3)ccc2O[C@@H]1CN(C)C(=O)Nc1ccc2c(c1)OCO2 | 6.7[16.7 µM] | · | · | · | 1.4 | ·
Cc1ccccc1-c1ccc2c(c1)O[C@H](CN(C)C(=O)Nc1ccc(F)cc1)[C@H](C)CN([C@@H](C)CO)S2(=O)=O | 12.7[16.7 µM] | · | · | · | -10.0 | ·
O=C1c2ccccc2C(=O)c2c(O)c(O)cc(O)c21 | 22.7 | · | · | 40.9* | 0.6 | -3.6
N#Cc1ccsc1NC(=O)CN1CCN(c2ccccc2)CC1 | 18.3 | 1.9 | 33.4 | 0.4 | -6.1 | ·
CC(C)NC(=O)N1CC(=O)N2[C@H](CO)[C@@H](c3ccc(/C=C/c4ccccc4)cc3)[C@H]2C1 | · | · | · | 2.2 | 2.8 | ·
CC1=C(C(=O)N(C)C)CC(CC(=O)NCc2cccc3ccccc23)C(=O)N1CCCN1CCCC1=O (stereo unspecified) | -6.1 | · | · | -2.5 | 8.3* | -0.4
C[C@@H]1CN([C@H](C)CO)C(=O)c2cc(NC(=O)Cc3cn(C)c4ccccc34)ccc2O[C@@H]1CN(C)Cc1ccc(Cl)c(Cl)c1 | · | · | · | 0.9 | 8.1* | 7.8
CCn1c(SCC(=O)N2c3ccccc3CCc3ccccc32)nc2c1c(=O)n(C)c(=O)n2C | 44.8 | -2.1 | 4.3 | · | · | -2.2
Cc1cccc(C(=O)N2CCCC(N3CCN(c4ccccc4)CC3)C2)n1 (stereo unspecified) | 2.2 | 1.1 | 98.0* | 2.9 | -1.2 | -0.7
CC(C)NC(=O)N(C)C[C@H]1OCCCC[C@H](C)Oc2ccc(NC(=O)Cc3ccccc3)cc2C(=O)N([C@@H](C)CO)C[C@@H]1C | -4.5[16.7 µM] | · | · | -2.0 | -1.7 | 3.7
Cc1ccc(Cl)cc1NC(=O)CSc1sc2c(O)cc(=O)[nH]c2c1C#N | 11.8 | 2.9 | 92.5* | 43.8* | -1.7 | -6.8
Cc1ccc(-n2nc3ccc(NC(=S)NC(=O)/C=C/c4ccco4)cc3n2)cc1 | 3.1 | -1.7 | 1.5 | 0.6 | · | ·
C[C@@H]1CN([C@H](C)CO)C(=O)c2cc(C3=CCCC3)cnc2O[C@H]1CN(C)C(=O)Cc1ccncc1 | 16.5[16.7 µM] | · | · | 1.2 | 0.2 | -1.2
CC(NC(=O)C=Cc1ccco1)C(=O)NC(Cc1ccccc1)C(N)=O (stereo unspecified) | -10.4 | 5.8 | · | 46.1* | 2.6 | ·
CCCCn1c(SCC(=O)N2c3ccccc3CCc3ccccc32)nc2c1c(=O)n(C)c(=O)n2C | · | -0.7 | -2.0 | 0.8 | · | -2.6
O=C(NC1CCCCC1)NC1CCN(C(=S)NCc2ccco2)CC1 | 11.5 | · | 44.2 | · | · | -5.1
SMILES | HIV Env fusion | NSD2 inh | ALR H2O2 inh | CASP6 VEID inh | F508del corr | PglD inh
COCC(=O)N(C)C[C@@H]1Oc2ncc(C#CCC3CCCC3)cc2C(=O)N([C@H](C)CO)C[C@H]1C | 2.9[16.7 µM] | · | · | -4.3 | -0.3 | 5.3
COc1cc(-c2nnc(COC(=O)c3cc(C)no3)o2)cc(OC)c1OC | -10.2 | -1.7 | -1.3 | 1.8 | -0.3 | -3.4
COc1cc(CNc2ccc3c(c2)OCCO3)ccc1OCC(N)=O | 3.0 | 30.2 | 99.5* | -2.2 | -1.4 | ·
CC1CCc2c(sc(NC(=O)c3ccccc3C(=O)O)c2C#N)C1 (stereo unspecified) | -12.5 | 1.2 | 96.8* | -0.8 | -2.0 | ·
COc1ccc(CCN(Cc2cccs2)S(=O)(=O)c2ccc(C(=O)O)cc2)cc1OC | -25.6 | -3.2 | 93.8* | -5.6 | -1.1 | ·
O=C(C[C@@H]1C=C[C@@H](NC(=O)c2ccc(F)cc2)[C@@H](CO)O1)NCc1ccncn1 | 8.7[16.7 µM] | · | · | 86.7* | 0.0 | 9.4
O=C(O)C1=C(C(=O)O)C2C=CC1C2 | -4.0 | 5.9 | · | 52.5* | -0.7 | 4.8
Cc1cc(C(=O)COc2ccc3ccc(=O)oc3c2)c(C)n1Cc1cccs1 | 7.9 | 1.5 | 87.5* | · | · | ·
CC1(C)Oc2ccc(C(=O)N/N=C/c3ccc(O)cc3)cc2NC1=O | -6.4 | -6.8 | 99.3* | -2.7 | 0.3 | -0.1
COc1ccc(NC(=O)COC(=O)CCOc2ccccc2C)cc1Cl | -1.3 | -4.5 | 98.0* | 2.4 | -0.4 | ·
CN(C)c1ccc(NS(=O)(=O)c2cc(Cl)ccc2Cl)cc1 | 10.6 | 11.4 | 98.8* | 1.4 | · | ·
COc1ccc(NC(=O)N(C)C[C@H]2OCCCC[C@@H](C)Oc3ccc(NS(=O)(=O)c4cn(C)cn4)cc3C(=O)N([C@H](C)CO)C[C@@H]2C)cc1 | -30.1[16.7 µM] | · | · | 59.9* | -1.5 | -1.8
CC(Nc1nc(-c2ccc(F)cc2)cs1)c1nc2cc(C(F)(F)F)ccc2n1CCOCCO (stereo unspecified) | 3.1 | · | -11.1 | 2.8 | 0.5 | -0.5
Cc1noc(C)c1S(=O)(=O)N(C)C[C@@H]1Oc2c(NC(=O)C3CCOCC3)cccc2C(=O)N([C@@H](C)CO)C[C@@H]1C | -8.6[16.7 µM] | · | · | · | -1.5 | ·
C/C(=N/Nc1ccnc2cc(Cl)ccc12)c1ccc(O)cc1 | -17.6 | · | 93.1* | -8.3 | 1.5 | 2.8
CCCC#Cc1ccc2c(c1)O[C@H](CN(C)C(=O)NC(C)C)[C@@H](C)CN([C@@H](C)CO)S2(=O)=O | -6.6[16.7 µM] | · | · | 1.5 | -2.5 | -2.1
COc1ccc(-n2nc(C(=O)O)nc2-c2ccccc2)cc1 | · | 0.5 | 99.8* | · | · | 3.1
Cc1ccc(-n2nc3cc(C)c(NC(=S)NC(=O)/C=C/c4ccco4)cc3n2)cc1 | · | -1.6 | 85.9* | · | · | ·
COc1ccccc1C#Cc1cnc2c(c1)C(=O)N([C@@H](C)CO)C[C@@H](C)[C@H](CN(C)S(=O)(=O)c1cn(C)cn1)O2 | -1.1[16.7 µM] | · | · | -2.9 | -1.4 | 6.4
Cc1ccc(C)c(OCC(O)CN2CCCCC2C)c1 (stereo unspecified) | · | 1.4 | -0.9 | · | · | 2.2
N#C/C(=C\c1ccc(N2CCCCC2)o1)C(=O)Nc1cccc(Br)c1 | -66.2 | 2.0 | -6.2 | · | · | ·
C[C@H](CO)N1C[C@H](C)[C@H](CN(C)Cc2ccc(Cl)c(Cl)c2)OCCCC[C@H](C)Oc2ccc(NC(=O)Nc3ccccc3)cc2C1=O | 71.1*[16.7 µM] | · | · | 0.3 | -2.0 | -0.8
C[C@@H]1CN([C@@H](C)CO)C(=O)c2cccc(NC(=O)c3cnccn3)c2O[C@H]1CN(C)Cc1ccc(Cl)c(Cl)c1 | 62.6*[16.7 µM] | · | · | -0.7 | -3.1 | 2.5
O=C(O)COc1ccccc1/C=N/n1c(C2CCCCC2)n[nH]c1=S | 1.2 | -0.9 | 96.6* | 5.5 | 1.0 | 6.9
Cc1cccc(-n2c(O)c(/C=N/NC(=O)c3ccccc3Cl)c3ccccc3c2=O)n1 | 8.2 | 1.2 | 95.6* | · | · | -17.4
